# Compounds with a hit are over-represented: about 19% of the library has one in this group of screens.
# TDP1 cell noCPT = qHTS for Inhibitors of human tyrosyl-DNA phosphodiesterase 1 (TDP1): qHTS in cells in absence of CPT; DT40 Tdp1-/- hTDP1 cells, no CPT, ATP luminescence, 48 h; Potency, µM (highest dose often 46.2 µM), for the others: at the highest dose activity change, negative = growth inhibition, actives largely listed as inhibitors; 15% of 420,000 active; note: potency is the fitted concentration of half-maximal effect; nearly all actives have a fitted effect of over 55% in size
#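 Stably hTDP1-transfected Tdp1-null chicken DT40 cells were treated with library compounds minus camptothecin and grown for at least 48 hr at 37 °C, after which cellular ATP was quantified by luminescence.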
# HT1080 IDH1KD tx = qHTS for induction of synthetic lethality in tumor cells producing 2HG: qHTS for the HT-1080-IDH1KD cell line. HT-1080 IDH1 knockdown viability, ATP luminescence, 48 h. Potency, µM (titrated, usually from 46.1 µM), for inactives: top-dose activity, negative = toxicity, most hits filed as cytotoxic. 2% of 360,000 active;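 note: potency is the fitted concentration of half-maximal effect; 0% = DMSO wells and -100% = cell-free medium wells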
#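 % activity derives from luminescence (CellTiter-Glo), normalised to DMSO and no-cell wells. HT-1080-IDH1KD cells, 750/well, had 48 h compound exposure at 37 °C.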
# TDP1 cell CPT = qHTS for Inhibitors of human tyrosyl-DNA phosphodiesterase 1 (TDP1): qHTS in cells in presence of CPT | Potency, µM (series often up to 46.2 µM), for the others: at the top dose activity change, negative = growth inhibition, hits mostly inhibitors | AID 686979, 2013 | 12% of 420,000 active | chicken DT40 Tdp1-/-;hTDP1 cells + 20 nM CPT, ATP luminescence, 48 h; note: potency is the fitted concentration of half-maximal effect; nearly all actives have a fitted effect of over 55% in size
#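 Cell growth measured by CellTiter-Glo luminescence after a minimum 48 h, 37 C compound exposure with 20 nM CPT in Tdp1-knockout DT40 cells stably expressing hTDP1, seeded 400/well; qHTS titration format.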
# IL1B secr inh = qHTS for Inhibitors of Inflammasome Signaling: IL-1-beta AlphaLISA Primary Screen. THP-1 LPS/ATP IL-1B secretion, AlphaLISA, 16 h; hits give low values. activity change, % at 57.5 µM. 4.7% of 360,000 active. AID 743279, 2014; in the data active = activity change below about -50%; inconclusive = mostly about -30% to -49%
#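 Secreted IL-1B measured by AlphaLISA bead assay after 16 h compound exposure of THP-1 cells; compounds (final up to 57.5 uM) added 1 h before LPS (250 ng/mL) and ATP (1.25 mM) stimulation; lower signal means less secretion.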
# HT1080NT lethal = qHTS for induction of synthetic lethality in tumor cells producing 2HG: qHTS for the HT-1080-NT fibrosarcoma cell line | HT-1080-NT fibrosarcoma viability, CellTiter-Glo ATP luminescence, 48 h | Potency, µM (top dose mostly 46.1 µM), inactives show at the highest dose activity, negative = less viability, most hits filed as cytotoxic | 1.6% of 360,000 active | AID 686970, 2013;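 note: NT is the 2HG producing partner of a matched IDH1 knockdown line; potency is the fitted concentration of half-maximal effect; 0% = DMSO-treated cells and -100% = media-only wells without cells; nearly all actives have a fitted effect of over 55% in size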
#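 Fibrosarcoma NT cells, 750 per well in 5% FBS RPMI, were exposed to compound for 48 hours. Viability: CellTiter-Glo luminescence.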
# uPA generation = qHTS for Inhibitors of Cell Surface uPA Generation; Potency, µM (doses to about 38.3 µM), without a hit: top-dose activity change, negative = inhibition, usual class: inhibitors; cell surface uPA generation assay, qHTS; 0.31% of 330,000 active; AID 540303, 2011; active = well fitted inhibition curve with a large enough effect; inconclusive = small, poorly fitted or top-dose-only effect; inactive = no such curve, though single readings can be large or run the other way; tested in mouse RAW 264.7 cells; note: potency is the fitted concentration of half-maximal effect; nearly all actives have a fitted effect of over 55% in size
# * marks the source's active call; other numbers are inactive results; i = inactive; ? = inconclusive; / = no result given. Unless noted, calls come from the whole dose curve; as a rule, active = well fitted curve in the direction sought with a large enough effect; inconclusive = small, poorly fitted or top-dose-only effect, or another doubt; inactive = no such curve, though single readings can be large; an effect the other way counts as inactive or inconclusive. Unless noted, % is set by controls: 0 for no effect and ±100 for the full control effect.
SMILES,TDP1 cell noCPT,HT1080 IDH1KD tx,TDP1 cell CPT,IL1B secr inh,HT1080NT lethal,uPA generation
Cc1cnc(CNc2ncncc2-c2ccoc2)cn1,-22.7%,/,-9.7%,/,/,/
CCOc1cccc(C(=O)Nc2ccc3ccccc3c2)c1,-23.9%,-23.6%,25.1%,-17.3,-13.9%,-12.7%
CN(C)CCNC(=O)/C(=C/c1ccc(-c2ccc(Cl)cc2Cl)o1)NC(=O)c1ccccc1,?,20.6µM*,?,-67.2*,?,7.5%
COCCCNC(=O)Cn1c(=O)n(Cc2ccc(C(=O)NCCc3ccc(OC)c(OC)c3)cc2)c(=O)c2ccccc21,?,0.0%,4.5%,6.7,7.1%,-2.4%
CC(=O)c1cc(F)c(N2CCN(C(=O)COc3ccccc3F)CC2)cc1C,16.4µM*,-0.2%,20.6µM*,-9.5,-1.7%,-7.2%
O=P(O)(O)OC(CO)CO,-0.7%,/,2.8%,/,/,/
OC(CN(Cc1ccccc1)Cc1ccccc1)c1ccccc1 (configuration not stated),18.4µM*,?,16.4µM*,-8.8,-1.2%,1.5%
O=C(COC(=O)/C=C/c1cccc(Cl)c1Cl)Nc1ccc2[nH]c(=O)[nH]c2c1,-3.1%,3.0%,2.8%,11.7,4.8%,2.5%
Cc1ccc(OCCOc2cccc3ccc(C)nc23)c([N+](=O)[O-])c1,16.4µM*,-8.0%,?,23.8,-20.3%,5.4%
Cc1ccsc1/C=N/Nc1nc2ccccc2[nH]1,?,-2.3%,?,35.4,-17.0%,?
COc1ccc(C2=CC(=O)N(Nc3ccccc3)C2=O)cc1,20.6µM*,16.4µM*,18.4µM*,-55.2*,?,-16.1%
CC(O)CSc1nc2c(c(=O)[nH]c(=O)n2C)n1Cc1ccccc1 (configuration not stated),-0.5%,-4.6%,-21.9%,-5.2,7.5%,-2.4%
CCOc1ccc2[nH]c3c(NCCC(C)C)ncnc3c2c1,18.4µM*,?,25.9µM*,-68.2*,?,?
CCOc1ccc(C(=O)c2cn(CC(=O)Nc3ccc(F)c(F)c3)c3cc4c(cc3c2=O)OCCO4)cc1,25.9µM*,/,?,/,/,/
COc1cc(C(=O)NC2CC(C)CC(C)(C)C2)cc(OC)c1OC (configuration not stated),?,11.4%,-26.6%,-18.3,1.2%,/
Cc1ccc(Sc2c(C)nn(-c3ccccc3)c2OC(=O)CC(C)C)cc1,-27.0%,/,-5.9%,/,/,/
O=C(NCc1ccccc1C(F)(F)F)C1CC(c2ccccc2C(F)(F)F)=NO1 (configuration not stated),?,-4.6%,?,-62.2*,5.8%,14.0%
c1ccc2c3c([nH]c2c1)C(C1CCCCC1)N(Cc1ncc[nH]1)CC3 (configuration not stated),?,-17.4%,?,-87.5*,-25.9%,-7.5%
COc1ccc(Oc2ncc3nc(-c4cccs4)c(=O)n(C)c3n2)cc1,-2.3%,/,2.2%,/,/,/
CCOC(=O)c1ccc(NC(=O)CC2Sc3ncnn3C2=O)cc1 (configuration not stated),6.51µM*,2.0%,5.8µM*,?,1.0%,-1.4%
Cc1ccc(C)c(N2CCN(C(=O)c3cc4ccccn4n3)CC2)c1,23.1µM*,0.4%,?,18.1,-4.0%,0.6%
COc1ccc(S(=O)(=O)NCc2ccc(C(=O)N3CCN(Cc4ccccc4)CC3)cc2)cc1,-25.2%,-15.4%,?,-26.0,-2.4%,-7.9%
O=C1[C@@H](Oc2ccccc2)[C@@H](c2cccnc2)N1c1ccccc1,18.4µM*,20.6µM*,20.6µM*,-5.3,?,?
Cn1c(O)c(N=NC(=O)c2ccco2)c2ccccc21,14.6µM*,-13.3%,-0.3%,-23.5,-5.0%,-8.8%
O=S(=O)(NCCc1cn2ccsc2n1)c1ccc(Cl)cc1,-15.3%,/,-16.8%,/,/,/
SMILES,TDP1 cell noCPT,HT1080 IDH1KD tx,TDP1 cell CPT,IL1B secr inh,HT1080NT lethal,uPA generation
CCc1ccc(/C=N/NC(=S)NCCc2ccccc2)cc1,16.4µM*,-3.7%,?,13.3,0.7%,1.8%
CCc1ccc([C@@H]2CC=C(C(=O)O)[C@H](c3cccc(Cl)c3)N2S(=O)(=O)c2ccc(C)cc2)cc1,-24.5%,-0.7%,-21.1%,26.0,-2.2%,1.0%
COC(=O)c1ccc(NC(=S)NN2CCCCC2c2cccnc2)cc1 (configuration not stated),-21.5%,-13.9%,2.0%,38.2,9.2%,0.8%
COC(=O)[C@@]1(Cc2ccc(F)cc2)[C@H]2c3cc(C(=O)N4CCCC4)n(CCc4ccc(OC)c(Br)c4)c3C[C@H]2CN1C(=O)c1ccccc1,18.4µM*,0.8%,?,-67.0*,8.7%,/
CCOc1ccccc1-c1cc(C(=O)N/N=C/c2ccc3c(c2)OCO3)c2ccccc2n1,9.2µM*,-20.6%,11.6µM*,7.7,-7.4%,-8.2%
Cc1ccc(C(=O)C=Cc2cccc(C)c2)cc1,18.4µM*,?,?,-23.7,?,-5.0%
COc1ccc2nc(Nc3nc(CSc4ccc(C)cc4)cc(=O)[nH]3)nc(C)c2c1,18.4µM*,9.1%,?,50.3,8.6%,-1.0%
Cc1cccc(NC(=O)CN2C(=O)c3cccc4cccc2c34)c1C,-13.8%,/,0.0%,/,/,/
CCOc1ccc(C(=O)Nc2ccc(-c3nc4cc(CC)ccc4o3)cc2)cc1,?,/,3.66µM*,/,/,/
COc1ccc(/C=C(/NC(=O)/C=C/c2ccccc2)C(=O)NCCCCCC(=O)O)cc1,10.3%,-2.9%,-0.3%,7.5,1.6%,-1.2%
CN(CC(=O)Nc1ccc(Cl)c(C(F)(F)F)c1)C(=O)Cc1cccs1,?,-26.9%,?,?,-16.6%,-4.5%
COc1ccc(Nc2nc(NC(C)(C)C)nc(N3CCOCC3)n2)c(OC)c1,?,-28.8%,20.6µM*,-15.6,-17.4%,1.5%
CC1CCCN(Cc2nc3c(c(=O)n(C)c(=O)n3C)n2Cc2ccc(Cl)cc2)C1 (configuration not stated),-14.8%,/,-10.2%,/,/,/
Cc1cc(C)nc(N/N=C/c2cccc(Cl)c2)n1,-21.5%,-1.4%,-19.8%,24.0,-0.9%,-4.7%
CC(C)(C)NCCC(O)c1cc(C(F)(F)F)nc2c(C(F)(F)F)cccc12 (configuration not stated),16.4µM*,?,20.6µM*,-87.6*,-26.7%,-5.9%
O=C(NCc1c(Cl)cccc1Cl)c1[nH]c(C(F)(F)F)nc1-c1ccccc1,-13.6%,-11.5%,1.0%,10.4,-10.7%,/

# Screens (PubChem BioAssay)
